Records with an inconclusive call do not appear. Where a call stands in place of a potency, no number is given. Values without a mark were called inactive. Calls of active or inactive are those of the source. Calls follow the shape of the dose curve; as a rule, active = well fitted curve in the direction sought with a large enough effect; inconclusive = small, poorly fitted or top-dose-only effect, or another doubt; inactive = no such curve, though single readings can be large; an effect the other way counts as inactive or inconclusive.
Columns and labels:
Furin (Homo sapiens) = Furin (Homo sapiens) (UniProt P09958); assay: Furin counterscreen qHTS for Zika virus inhibitors (AID 1347149); also: nearly all actives have a fitted effect of over 70% in size; also: potency is read from the fitted curve at half-maximal effect
How it was run: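 Counterscreen measures cleavage of 2 microM BOC-RVRR-AMC, below its ~15 microM Km, by 5 nM full-length human furin at pH 7.0 after a 15-min compound preincubation. Inhibition derives from the 15-min fluorescence increase at 37C.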

[1] = Confirmatory screen GU Rhodamine qHTS for Zika virus inhibitors qHTS (AID 1347157); also: nearly all actives have a fitted effect of over 70% in size; also: potency is read from the fitted curve at half-maximal effect
How it was run: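 Noncovalent NS2B hydrophilic domain/NS3 protease complex (25 nM final) in 10 mM Tris-HCl pH 8.0, 0.01% Tween 20, preincubated 15 min with compounds (up to 114 microM), then 1.5 microM Rhodamine110 substrate. Fluorescence change over 15 min fitted to 4-parameter Hill.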

[2] = Confirmatory screen NINDS Rhodamine qHTS for Zika virus inhibitors (AID 1347161); also: nearly all actives have a fitted effect of over 60% in size; also: potency is read from the fitted curve at half-maximal effect
How it was run: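 Purified NS2B-NS3 protease with the NS2B hydrophilic domain joined by a flexible linker (25 nM) in 10 mM Tris-HCl pH 8.0, 0.01% Tween 20, preincubated 15 min at RT with compound; Rhodamine110 peptide substrate 1.5 µM; fluorescence change over 15 min; 4-parameter Hill fit.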

[3] = Tertiary RLuc qRT-PCR qHTS assay for Zika virus inhibitors (AID 1347169); also: top concentration of the series differs between compounds; nearly all actives have a fitted effect of over 55% in size
How it was run: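 Orthogonal cell-based readout: luminescence measured 1-1.5 hrs after adding live-cell Renilla substrate to Vero cells that had been infected with ZIKV-RLuc (MOI 1-2) post-compound, incubated 48-72 hrs at 37 degrees C.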

[4] = test system: Zika virus NS2B-NS3 protease (linked); assay: 384 well plate NINDS AMC confirmatory qHTS for Zika virus inhibitors (AID 1347163); also: nearly all actives have a fitted effect of over 50% in size; also: potency is read from the fitted curve at half-maximal effect
How it was run: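 Enzyme (5, 30 or 60 nM final) first met test compounds for ~15 min. The AMC-tagged peptide Ac-VKTGKR-AMC followed at 30 microM. Fluorescence was then recorded at 25 min and scaled against no-enzyme and no-inhibitor wells.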

[5] = test system: Zika virus NS2B-NS3 protease (linked construct); assay: 384 well plate NINDS Rhodamine confirmatory qHTS for Zika virus inhibitors (AID 1347164);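 also: fluorescence from protease cleavage of Ac-LKRR-rhodamine 110 substrate; potency is read from the fitted curve at half-maximal effect; nearly all actives have a fitted effect of over 65% in size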
How it was run: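 Fluorescence at 485/538 nm was measured 25 minutes after adding 10 microM Ac-LKRR-Rd substrate, in the dark at room temperature. The protease (5, 30 or 60 nM final) had been preincubated ~15 minutes with compound; aprotinin as control.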

[6] = ZIKV-mCherry secondary qHTS for Zika virus inhibitors (AID 1347158); also: top concentration of the series differs between compounds
How it was run: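 Read-out is percent infection: mCherry-positive Vero cells (nuclear-proximal intensity >450 RFU, 3 SD above negative controls) counted by high-content imaging of Hoechst-stained, PFA-fixed wells after 48-72 h with ZIKV-mCherry at MOI 1 and compound.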

Furin (Homo sapiens), sequence (P09958 whole entry, looked up): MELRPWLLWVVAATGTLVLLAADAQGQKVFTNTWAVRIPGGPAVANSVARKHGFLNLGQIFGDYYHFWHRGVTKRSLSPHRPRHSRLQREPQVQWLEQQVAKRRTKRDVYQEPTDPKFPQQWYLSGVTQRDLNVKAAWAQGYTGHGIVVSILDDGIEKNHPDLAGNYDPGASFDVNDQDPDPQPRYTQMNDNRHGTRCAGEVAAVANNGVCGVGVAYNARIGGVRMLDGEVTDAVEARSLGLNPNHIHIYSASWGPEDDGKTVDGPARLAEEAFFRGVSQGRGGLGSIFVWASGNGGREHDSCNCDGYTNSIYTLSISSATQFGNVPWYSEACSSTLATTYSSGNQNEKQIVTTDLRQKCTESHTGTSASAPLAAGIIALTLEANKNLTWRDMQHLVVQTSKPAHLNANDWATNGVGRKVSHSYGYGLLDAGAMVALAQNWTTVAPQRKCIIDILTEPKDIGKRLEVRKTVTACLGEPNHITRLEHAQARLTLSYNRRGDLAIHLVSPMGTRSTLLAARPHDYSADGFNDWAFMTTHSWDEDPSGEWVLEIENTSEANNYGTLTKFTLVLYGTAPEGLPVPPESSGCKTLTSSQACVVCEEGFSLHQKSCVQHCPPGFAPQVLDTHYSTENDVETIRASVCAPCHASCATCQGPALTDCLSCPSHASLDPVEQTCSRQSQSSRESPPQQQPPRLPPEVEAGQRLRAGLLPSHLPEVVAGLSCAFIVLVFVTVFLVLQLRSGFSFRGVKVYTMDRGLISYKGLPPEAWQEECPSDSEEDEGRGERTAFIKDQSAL

Row | SMILES | Potency (Furin (Homo sapiens)) | Potency [1] | Potency [2] | Potency [3] | Potency [4] | Potency [5] | Potency [6]
1 | CCOC(=O)c1c(-c2ccc(C)cc2)csc1NC(=O)c1cc(-c2ccc(Cl)cc2)on1 | inactive | inactive | inactive | inactive | – | – | –
2 | O=C(OCC#CCSc1nnc(-c2cccc3ccccc23)o1)c1ccc(Cl)c(C(F)(F)F)c1 | 52.7 µM (active) | 25.1 µM (active) | inactive | inactive | – | – | –
3 | Cc1ccc2nc(NS(=O)(=O)c3ccc(Cl)cc3)c(Nc3ccc(C(=O)O)cc3)nc2c1 | inactive | 3.55 µM (active) | 3.16 µM (active) | – | 141 µM (active) | 12.6 µM (active) | –
4 | O=C(CNC(=O)c1ccc(Cl)cc1)OCc1cc(=O)n2nc(C3CCCCC3)sc2n1 | inactive | inactive | inactive | inactive | – | – | –
5 | O=C(Nc1cccc(C(=O)OCc2cc(=O)n3c4c(sc3n2)CCCC4)c1)c1ccc(Cl)cc1 | 52.7 µM (active) | inactive | inactive | inactive | – | – | –
6 | Cc1cc(S(=O)(=O)Nc2ccc(C(=O)O)cc2)c(C)c(S(=O)(=O)c2ccc(Cl)cc2)c1 | inactive | – | 44.7 µM (active) | – | – | 141 µM (active) | inactive
7 | COC(=O)c1ccc(NC(=O)CSc2ncc3c(n2)-c2cc(Cl)ccc2N(Cc2ccccc2)S3(=O)=O)cc1 | 83.5 µM (active) | – | – | – | inactive | – | inactive
